Assay outcomes (PubChem BioAssay)
CD11b adhes enh: enhancers of CD11b/CD18 adhesion to fibrinogen, primary screen, K562 cells, luminescence. ATPlite luminescence. AID 1499, 2009. activation, % at 10 µM. 93,000 compounds, 0.07% hits;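 active means 10 µM primary screen giving 50% or more activity, confirmed by 40% or more on retest at that dose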
S1P2 ag: S1P2 receptor agonists, primary screen, cell-based. Sphingosine 1-phosphate receptor 2 (Homo sapiens), O95136. S1P2-expressing cell line, agonist reporter read-out. activation, % at 4.5 µM. 97,000 compounds, 0.46% hits. AID 729, 2007; in the data active means activation above about 16%;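 further: 0% = vehicle low control and 100% = maximal reference agonist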
GALR2 blocker: GALR2 antagonists in receptor-expressing cells, primary screen; Galanin receptor type 2 (Homo sapiens), O43603; antagonist mode; inhibition, % at 4 µM; 140,000 compounds, 0.39% hits; AID 828, 2007; in the data active means inhibition above about 27%;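 further: cells stimulated with galanin 1-16 at roughly its EC80; 0% = agonist challenge control and 100% = basal control without agonist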
Target sequence (O43603 whole entry, looked up): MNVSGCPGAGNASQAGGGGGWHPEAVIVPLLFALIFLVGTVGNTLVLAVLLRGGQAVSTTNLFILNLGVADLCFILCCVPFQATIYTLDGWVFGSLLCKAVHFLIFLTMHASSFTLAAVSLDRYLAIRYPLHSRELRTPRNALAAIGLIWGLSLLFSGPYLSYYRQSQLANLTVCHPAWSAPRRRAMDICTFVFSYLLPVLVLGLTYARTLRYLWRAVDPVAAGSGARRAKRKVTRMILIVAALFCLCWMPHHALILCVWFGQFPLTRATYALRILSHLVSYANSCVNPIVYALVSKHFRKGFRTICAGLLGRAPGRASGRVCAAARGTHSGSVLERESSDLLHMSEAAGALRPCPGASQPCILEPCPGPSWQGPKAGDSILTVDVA
S1P2 antag: human S1P2 receptor antagonists, primary screen, cell-based; Sphingosine 1-phosphate receptor 2 (Homo sapiens), O95136; cell-based S1P2 antagonist assay, inhibition at 5 uM; inhibition, % at 5 µM; 97,000 compounds, 0.21% hits; AID 736, 2007; in the data active means inhibition above about 45%;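 further: CRE beta-lactamase reporter cells expressing human S1P2 stimulated with S1P; 0% = agonist at EC80 alone and 100% = agonist plus reference antagonist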
GALR2 ag: GALR2 receptor agonists, primary screen, cell-based. Galanin receptor type 2 (Homo sapiens), O43603. GALR2-expressing cells, agonist activation read-out. activation, % (no concentration beside the values). 140,000 compounds, 0.48% hits. AID 803, 2007; in the data active means activation above about 5%, passing the limit was not always enough;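 further: 0% = vehicle buffer wells and 100% = reference agonist at full effect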
Mac1 fbg inh: inhibitors of CD11b/CD18 adhesion to fibrinogen, primary screen, K562 cells, luminescence; Integrin beta-2 (Homo sapiens) + Integrin alpha-M (Homo sapiens), P05107+P11215; ATPlite luminescence; Mn2+ added to activate the integrin; inhibition, % at 10 µM; 93,000 compounds, 0.54% hits;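 active means primary inhibition of 50% or more at 10 µM, then 40% or more on retest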
Starred values were filed as active, the others as inactive. Hits are enriched below; roughly 1.4% of the tested compounds scored in any of these assays.

`CCCCn1c(N)c(C(=O)NCc2cccs2)c2nc3ccccc3nc21` gave S1P2 ag 18*, GALR2 blocker -11, S1P2 antag -3 and GALR2 ag 36*.
CCC(=NCCc1c[nH]c2ccccc12)c1c(O)n(C)c(=O)n(C)c1=O was read as CD11b adhes enh -5, S1P2 ag -4, GALR2 blocker 5, S1P2 antag -12, GALR2 ag -1 and Mac1 fbg inh 79*.
O=C1NC(=S)NC(=O)C1C/C=C/c1ccccc1 was read as CD11b adhes enh -5, S1P2 ag 0, GALR2 blocker -7, S1P2 antag 2, GALR2 ag 0 and Mac1 fbg inh -38.
`CCN1/C(=C\C=C\C2=[N+](CC)c3ccccc3C2(C)C)C(C)(C)c2ccccc21` gave CD11b adhes enh -6, S1P2 ag -5, GALR2 blocker -9, S1P2 antag 106*, GALR2 ag 2 and Mac1 fbg inh 97*.
Screening CCCCCn1c(N)c(C(=O)NCc2cccs2)c2nc3ccccc3nc21 returned CD11b adhes enh 13, S1P2 ag 13, GALR2 blocker 0, S1P2 antag -14, GALR2 ag 2 and Mac1 fbg inh -9.
For CCCCCCn1c(N)c(C(=O)NCCN2CCOCC2)c2nc3ccccc3nc21 the results were CD11b adhes enh 13, S1P2 ag 29*, GALR2 blocker -6, S1P2 antag -27, GALR2 ag 20* and Mac1 fbg inh 7.
`C=C(C)c1cccc(C(C)(C)NC(=O)NC2CN3CCC2CC3)c1` (centres undefined) gave CD11b adhes enh -1, GALR2 blocker 0, GALR2 ag 0 and Mac1 fbg inh -20.
CCn1nc(-c2cccs2)nc2c(=O)n(C)c(=O)nc1-2 was read as CD11b adhes enh -1 and Mac1 fbg inh 63*.
Screening O=C1NC(=O)N(c2ccccc2)C(=O)/C1=C/c1ccc(Sc2ccccc2)o1 returned S1P2 ag 0, GALR2 blocker -6, S1P2 antag 47* and GALR2 ag -2.
`COCc1cc(C2SCC(=O)Nc3c2c(=O)[nH]n3C(C)C)ccc1OC` (centres undefined) gave CD11b adhes enh 1, S1P2 ag -6, GALR2 blocker -8, S1P2 antag 20, GALR2 ag -1 and Mac1 fbg inh -16.
Nc1c(C(=O)NCc2ccco2)c2nc3ccccc3nc2n1Cc1ccc(F)cc1 was read as S1P2 ag 48*, GALR2 blocker -18, S1P2 antag -51 and GALR2 ag 28*.
Screening CN(C)c1ccc(/C=C2/C(=O)NC(=O)N(Cc3ccco3)C2=O)cc1 returned GALR2 blocker 1 and GALR2 ag -1.
`O=C(C1CCN(c2nc3ccc(Br)cc3s2)CC1)N1CCC2(CC1)OCCO2` gave S1P2 ag -7, GALR2 blocker 0, S1P2 antag 13 and GALR2 ag 0.
For CCCCn1c(NS(=O)(=O)c2ccc(C)cc2)c(C(=O)OCC)c2nc3ccccc3nc21 the results were GALR2 blocker -8 and GALR2 ag 7.0*.
`CCOc1ccc(-n2c(O)c(C=Nc3ccc(N(CC)CC)cc3)c(=O)[nH]c2=O)cc1` gave CD11b adhes enh 3, S1P2 ag -4, GALR2 blocker -15, S1P2 antag 23, GALR2 ag -1 and Mac1 fbg inh -25.
For CC(C)OCCCNC(=O)c1c(N)n(CC2CCCO2)c2nc3ccccc3nc12 (centres undefined) the results were S1P2 ag 18*, GALR2 blocker -12, S1P2 antag -16 and GALR2 ag 12*.
`O=C(c1ccccc1)c1cn(CC(=O)N2CCOCC2)c2ccccc12` gave CD11b adhes enh 3, S1P2 ag -5, GALR2 blocker -10, S1P2 antag -14, GALR2 ag -1 and Mac1 fbg inh -13.
For O=c1c2ccccc2nc(-c2cccs2)n1-c1ccccc1 the results were S1P2 ag -10, GALR2 blocker -5, S1P2 antag 10 and GALR2 ag -2.
`CN1C(=O)C(=Cc2ccccc2OCc2ccccc2Cl)C(=O)N(C)C1=O` gave CD11b adhes enh 0, GALR2 blocker -4, GALR2 ag -1 and Mac1 fbg inh 12.
Screening CCCCOCCCn1c(N)c(C(=O)OCCOC)c2nc3ccccc3nc21 returned CD11b adhes enh -4, S1P2 ag -2, GALR2 blocker 6, S1P2 antag -15, GALR2 ag -1 and Mac1 fbg inh 2.
`COc1cccc(-n2c(O)c(C=NCc3ccc4c(c3)OCO4)c(=O)[nH]c2=O)c1` gave CD11b adhes enh -3, S1P2 ag -11, GALR2 blocker -10, S1P2 antag -6, GALR2 ag -1 and Mac1 fbg inh -19.
Nc1c(C(=O)NCc2ccco2)c2nc3ccccc3nc2n1Cc1ccccc1 was read as GALR2 blocker 7 and GALR2 ag 5.1*.
`Nc1c(C(=O)NCc2ccco2)c2nc3ccccc3nc2n1CCN1CCOCC1` gave CD11b adhes enh 0, S1P2 ag 5, GALR2 blocker -21, S1P2 antag -30, GALR2 ag 3 and Mac1 fbg inh -2.
COCCCn1c(N)c(C(=O)NCCC(C)C)c2nc3ccccc3nc21 was read as S1P2 ag 29*, GALR2 blocker -15, S1P2 antag -31 and GALR2 ag 33*.
Screening CCOC(=O)C1C2c3ccccc3O[C@@]1(C)N=C1SCC(=O)N12 (some centres undefined) returned CD11b adhes enh -2, S1P2 ag -7, GALR2 blocker 0, S1P2 antag 4, GALR2 ag 0 and Mac1 fbg inh 18.
Cc1cccn2c(=O)c3c(nc12)N1CCC(Cc2ccccc2)CC1C1(C3)C(=O)N(C)C(=O)N(C)C1=O (centres undefined) was read as CD11b adhes enh -5, S1P2 ag 17*, GALR2 blocker -9, S1P2 antag 4, GALR2 ag 2 and Mac1 fbg inh -6.
`Nc1c(C(=O)NCCCc2ccccc2)c2nc3ccccc3nc2n1Cc1cccs1` gave CD11b adhes enh -4, S1P2 ag 84*, GALR2 blocker -3, S1P2 antag -63, GALR2 ag 32* and Mac1 fbg inh 26.
`CCCCNC(=O)c1c(N)n(Cc2ccc3c(c2)OCO3)c2nc3ccccc3nc12` gave CD11b adhes enh -5, S1P2 ag 38*, GALR2 blocker -4, S1P2 antag -36, GALR2 ag 6.8* and Mac1 fbg inh 3.
CCCCCn1c(N)c(C(=O)NCCN2CCOCC2)c2nc3ccccc3nc21 was read as CD11b adhes enh 2, S1P2 ag 16*, GALR2 blocker -11, S1P2 antag -13, GALR2 ag 6 and Mac1 fbg inh 8.
`COc1ccc(CCNC(=O)c2c(N)n(CCN3CCOCC3)c3nc4ccccc4nc23)cc1OC` gave CD11b adhes enh -2, S1P2 ag 6, GALR2 blocker -12, S1P2 antag 1, GALR2 ag 4 and Mac1 fbg inh 2.
